Tau fluor cs: counter-screen for tau fibril formation inhibitors; tau K18 P301L Alexa594 fluorescence, heparin fibrillization; Potency, µM (doses to about 57.7 µM), for the others: at the highest dose activity change, negative = decrease; 0.93% of 280,000 active; AID 1463; also: potency is read from the fitted curve at half-maximal effect; % is scaled to controls: 0 for no effect and ±100 for the full control effect; nearly all actives have a fitted effect of over 55% in size
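Human K18 P301L tau (15 uM unlabeled plus 0.24 uM Alexa 594-labeled, final) in 100 mM sodium acetate pH 7 was mixed with compound and 20 uM heparin and incubated 6 hr at 37 C.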
JMJD2E inh: blocks human JMJD2E demethylase activity. B2RXH2. JMJD2E catalytic domain, FDH-coupled NADH fluorescence (FDH is formaldehyde dehydrogenase). Potency, µM (series often up to 57.1 µM), for inactives: top-dose activity change, negative = inhibition, actives largely listed as inhibitors. 1.6% of 230,000 active; active = well fitted inhibition curve with a large enough effect, not every such curve was filed as active; inconclusive = small, poorly fitted or top-dose-only effect, or another doubt; inactive = no such curve, though single readings can be large or run the other way;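 also: potency is read from the fitted curve at half-maximal effect; 0% = wells with enzyme and -100% = buffer wells without enzyme; nearly all actives have a fitted effect of over 50% in size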
Target sequence (B2RXH2 1-337 limits assumed): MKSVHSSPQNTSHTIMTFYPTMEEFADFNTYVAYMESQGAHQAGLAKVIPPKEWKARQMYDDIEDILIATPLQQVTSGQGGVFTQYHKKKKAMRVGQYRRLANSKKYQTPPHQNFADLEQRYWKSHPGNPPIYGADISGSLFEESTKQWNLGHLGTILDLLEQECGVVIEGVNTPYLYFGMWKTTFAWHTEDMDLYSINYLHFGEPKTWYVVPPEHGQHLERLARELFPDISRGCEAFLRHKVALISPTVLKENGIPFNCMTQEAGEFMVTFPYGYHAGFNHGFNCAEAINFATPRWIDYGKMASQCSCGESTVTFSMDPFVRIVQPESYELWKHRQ
CBFb-RUNX1 inh: inhibitors of human CBF-beta and RUNX1 interaction; 230,000 tested, under 10 active; AlphaScreen CBFb-His/RUNX1-biotin binding, biochemical; Q01196+Q13951; AID 1477; Potency, µM (top dose mostly 59.8 µM), without a hit: at the highest dose activity, negative = inhibition, hits mostly inhibitors; also: % of control where 0% means no effect
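Compounds were screened at multiple concentrations against a preformed CBF-beta(His)/RUNX1(biotin) complex (30 nM of each) for 15 min at room temperature, followed by 90 min with nickel and streptavidin beads and AlphaScreen reading.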
LMNA splice mod: modulators of lamin A splicing | HeLa LMNA splicing GFP/RFP minigene ratio, 48 h | Potency, µM (doses to about 46.1 µM), for inactives: at the highest dose ratio change, negative = inhibition, actives largely listed as inhibitors | 0.01% of 200,000 active; active = well fitted inhibition curve with a large enough effect in the signal ratio, with a control signal flat, not every such curve was filed as active; inconclusive = small, poorly fitted or top-dose-only effect, or effect the other way, or a change in a side signal; the % refers to the signal ratio; also: potency is read from the fitted curve at half-maximal effect; % is scaled to controls: 0 for no effect and ±100 for the full control effect
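Read-out is the ratio of GFP to DsRed2 object intensity, acquired by 488 nm laser-scanning cytometry on HeLa lamin A-EGFP minigene reporter cells. Compound incubation 48 hrs at 37 °C in Opti-MEM with 2% FBS; DMSO 0.5% final.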
Tau ThT inhib: tau fibrillization inhibition (ThT binding); AID 1460; recombinant tau K18 P301L (four-repeat tau fragment), heparin-induced fibrillization, ThT fluorescence; 2.1% of 270,000 active; Potency, µM (top dose mostly 57.4 µM), for the others: at the top dose activity, negative = inhibition, most hits filed as inhibitors; also: potency is read from the fitted curve at half-maximal effect; % is scaled to controls: 0 for no effect and ±100 for the full control effect; nearly all actives have a fitted effect of over 55% in size
Target sequence (P10636 561-689 P618L limits assumed): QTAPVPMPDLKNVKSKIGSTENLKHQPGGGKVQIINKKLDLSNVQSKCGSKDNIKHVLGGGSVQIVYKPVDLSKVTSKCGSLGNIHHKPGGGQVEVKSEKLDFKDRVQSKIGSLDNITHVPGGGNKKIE
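Tau K18 P301L fragment (15 uM unlabeled plus 0.24 uM Alexa 594-labeled) in 100 mM sodium acetate pH 7 with compound, fibrillization induced by 20 uM heparin for 6 hr at 37 C. Thioflavin T (30 uM) added, fluorescence read after 1 hr (ex 450, em 510 nm).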
Tau FP inhib: blocks human tau fibril formation measured by polarization | K18 P301L tau heparin fibrillization, Alexa594 FP, 6 h | P10636 | 0.39% of 280,000 active | Potency, µM (top dose mostly 57.7 µM), inactives show top-dose activity, negative = inhibition, actives largely listed as inhibitors; also: potency is read from the fitted curve at half-maximal effect; % is scaled to controls: 0 for no effect and ±100 for the full control effect; nearly all actives have a fitted effect of over 55% in size
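Quantitative HTS format: compounds meet 15 uM recombinant K18 P301L tau and Alexa 594-tau tracer in 100 mM sodium acetate pH 7; 20 uM heparin triggers fibrillization at 37 C over 6 hr; FP gives the signal.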
Starred values were filed as active, the others as inactive; ? = inconclusive; · = not tested or not shown; ! = repeats disagree; [ ] = dose if it differs, or a comment. Shown are actives, neighbours in structure and some others; about 3.2% of the full set was active somewhere. Unless noted, calls follow the shape of the dose curve; as a rule, active = well fitted curve in the direction sought with a large enough effect; inconclusive = small, poorly fitted or top-dose-only effect, or another doubt; inactive = no such curve, though single readings can be large; an effect the other way counts as inactive or inconclusive.

SMILES | Tau fluor cs | JMJD2E inh | CBFb-RUNX1 inh | LMNA splice mod | Tau ThT inhib | Tau FP inhib
COCCCNC(=O)CSc1nc(-c2ccc(OC)c(OC)c2)[nH]c1-c1ccc(F)cc1 | ? | · | · | · | ? | 15.8%
COc1ccccc1C1Nc2cccc3cccc(c23)N1 | ? | ? | ? | 14.1% | 22.4µM* | -11.8%
CC(=O)N1c2ccccc2CC1C(=O)N1CCN(c2cccc(C)c2C)CC1 (centres undefined) | -4.4% | · | · | -0.2%[46 µM] | 4.1% | -1.8%
COc1ccc(CNC(=O)C2CCN(S(=O)(=O)c3cccc(-c4noc(C)n4)c3)CC2)cc1 | -11.3% | · | · | -1.4%[46 µM] | 0.0% | -9.9%
O=C(O)c1ccc2ncsc2c1 | 7.6% | 14.1µM* | -5.1% | · | 6.2% | -0.3%
COc1cc(OC)c(NC(=O)COCc2cc(-c3cccs3)on2)cc1Cl | -25.3% | · | · | 0.2%[46 µM] | -11.1% | ?
COc1ccccc1C1NC=C([N+](=O)[O-])C=C1[N+](=O)[O-] (centres undefined) | ? | 3.6% | 1.5% | ? | 11.2µM* | ?
CC(C)Cn1cc(NC(=O)NCc2ccccc2)c2ccccc2c1=O | -8.6% | · | · | -5.6%[46 µM] | -2.9% | -4.3%
COc1ccc(-n2nnnc2SCC(=O)c2cccc(OC)c2)cc1 | ? | 8.0% | 6.9% | ? | -9.0% | -17.0%
CC/C(=N\NC(=O)C(N)=O)c1ccccc1O | -3.0% | 8.91µM* | -2.6% | -4.1% | ? | 3.9%
Cc1nn(-c2ccccc2)c2c1C(c1ccc(O)c(O)c1)N1C(=N2)C(Nc2ccccc2)=Nc2ccccc21 (centres undefined) | 14.1µM*[quencher] | 17.8µM* | 18.8% | ? | ? | -9.9%
O=C(N/N=C/c1cn(CCOc2ccccc2)c2ccccc12)c1ccncc1 | 14.1µM*[quencher] | ? | ? | ? | ? | 2.6%
CCOC(=O)c1c(C)[nH]c(C2=NNC(=Nc3ccccc3)SC2)c1C | 7.94µM*[quencher] | -8.2% | -1.6% | ? | 3.98µM* | ?
CC1CCCN(C2=C(NS(=O)(=O)c3ccc(Cl)cc3)C(=O)c3ccccc3C2=O)C1 (centres undefined) | -4.1% | -1.7% | -2.3% | ? | ? | -3.0%
O=C(CN1c2ccccc2Sc2ccccc21)NNC(=O)Nc1cccc(Cl)c1 | 8.91µM*[quencher] | -6.9% | -2.5% | · | -3.7% | ?
Cc1ccc(Nc2n[nH]c(C)c2[N+](=O)[O-])cc1 | -18.0% | -5.4% | -8.7% | -15.9% | ? | -1.7%
CCOc1ccc(/C=C2\SC(=S)N(C(C(=O)O)c3ccccc3)C2=O)cc1OC (centres undefined) | -3.2% | -3.2% | -5.5% | · | ? | 0.6%
CCSc1nnc2c(n1)OC(c1cc(OC)c(OC)c(OC)c1)Nc1ccccc1-2 (centres undefined) | -24.2% | · | · | · | -15.9% | ?
Nc1ccc(-c2nc3ccc(N)cc3s2)cc1 | ? | ? | 15.1% | · | 11.2µM* | 1.3%
CCOc1cccc(C=Nc2cc(C)cc(C)c2O)c1O | ? | ? | ? | -9.8% | 25.1µM* | ?
O=C(Oc1ccccc1C(=O)Nc1ccccc1)c1ccc(Br)c([N+](=O)[O-])c1 | ? | -25.6% | 11.0% | ? | 10µM* | ?
COCCNC(=O)CSc1nc(-c2cc(OC)c(OC)c(OC)c2)[nH]c1-c1ccc(Cl)cc1 | 15.8µM*[quencher] | · | · | · | ? | ?
CCOC(=O)c1[nH]c(C)c(C(=O)c2ccc(C)cc2)c1C | -9.1% | -28.9% | -6.2% | 8.5% | -4.9% | 2.2%
O=C1/C(=C/c2ccco2)CCc2ccccc21 | -14.1% | -3.8% | -2.4% | -2.1% | ? | 2.9%
CC(C)C(=O)N(c1cc2sc(=O)oc2c2ccccc12)S(=O)(=O)c1cccs1 | ? | 10µM* | ? | 7.3% | 15.8µM* | ?
O=C(O)C(O)C(O)(Cc1ccc(O)cc1)C(=O)O (centres undefined) | -5.1% | -10.2% | -7.6% | · | -3.0% | -8.7%

Screens as filed in PubChem.
